For 65 compounds, inhibition results are on record in PubChem BioAssay AID485270 (The Scripps Research Institute Molecular Screening Center, 2010).

Out of some 330,000 compounds screened, about 5,800 (1.8%) were called active. The entries come from a sample that favours actives as a whole. Unmarked numbers belong to inactive results. Rule as the data show it: active = inhibition mostly above about 38% (no sharp cut-off); inactive = mostly below about 40%.

The target in this experiment is Orexin/Hypocretin receptor type 1 (Homo sapiens) (UniProt O43613). In words: antagonists of human orexin 1 receptor (OX1R) (AID 485270).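 Also: 0% = agonist challenge alone and 100% = reference antagonist.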 As to conditions: OX1R-expressing cells, FRET antagonist read-out; at 6.6 µM; active compounds read high.
Sequence of Orexin/Hypocretin receptor type 1 (Homo sapiens) (O43613 whole entry, looked up): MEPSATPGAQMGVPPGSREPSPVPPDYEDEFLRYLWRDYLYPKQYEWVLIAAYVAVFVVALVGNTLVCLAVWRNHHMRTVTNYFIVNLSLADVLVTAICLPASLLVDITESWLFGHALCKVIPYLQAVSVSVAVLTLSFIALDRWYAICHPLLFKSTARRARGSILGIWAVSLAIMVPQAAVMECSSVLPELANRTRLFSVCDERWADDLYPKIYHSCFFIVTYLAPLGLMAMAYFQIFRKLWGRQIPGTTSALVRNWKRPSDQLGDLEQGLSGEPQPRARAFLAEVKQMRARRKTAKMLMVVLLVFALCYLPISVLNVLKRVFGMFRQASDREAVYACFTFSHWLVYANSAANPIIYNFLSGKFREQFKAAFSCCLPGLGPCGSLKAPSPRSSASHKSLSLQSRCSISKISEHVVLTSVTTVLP
Consider `Cc1cccc(NS(=O)(=O)c2ccc(C)c(C(N)=O)c2)c1`, for which the inhibition is 19.2%.
The same measure for `CC(C)(C)NC(=O)Cn1cnc2cc([N+](=O)[O-])ccc2c1=O`: 132% (active); for `CS(=O)(=O)N(CC(=O)N1CCN(c2cccc(Cl)c2)CC1)c1ccccc1`: -2.69%.
For `CN(c1ccccc1)S(=O)(=O)c1cccc(NC(=O)Cc2c(F)cccc2Cl)c1` the value was 26.3%; for `CCN(C[C@H]1N[C@@](Cc2ccccc2)(C(=O)OC)[C@H]2C(=O)N(Cc3ccccc3)C(=O)[C@@H]12)C(=O)c1ccc(C)cc1`, 1.44%; for `CCc1nnc(NC(=O)CSCc2cc(=O)n3cc(C)sc3n2)s1`, 8.1%.
Consider `COc1cc(SC)ccc1C(=O)NNC(=O)C1COc2ccccc2O1` (stereo not given), for which the inhibition was 9.65%.
As for `O=C(NCCCN1CCOCC1)c1ccc(N2CCCC2)c([N+](=O)[O-])c1`, the inhibition is 52.4%.
Consider `CN(C)C(=O)CCc1ccc2c3c([nH]c2c1)[C@]1(CCc2ccccc2)[C@@H](C(=O)N2CCCCC2)C[C@H](CC(=O)NCCC2=CCCCC2)C(=O)N1CC3`, for which the inhibition was 10.4%.
`Cc1ccc(C(=O)Nc2nnc(C3=COCCO3)o2)cc1C`: the inhibition is 9.95%.
The same measure for `Cc1nc(N2CCOCC2)nc2c1CCCC2`: 5.29%; for `N#CC(=C1SC=CS1)c1nc(-c2ccccc2)cs1`: 105% (active).
For `C=CC[C@H](CC(=O)N(CCO)Cc1ccccc1)C(=O)N[C@@H](COC(=O)[C@@H](CC=C)Cc1ccc(F)cc1)Cc1ccccc1` the value was 10.8%; for `COc1ccc(C2(c3ccc(OC)cc3)NC(=O)N(CC(=O)Nc3cc(C)on3)C2=O)cc1`, 14%; for `N#CCCN(C(=O)COC(=O)c1ccc(S(=O)(=O)N2CCCCCC2)cc1)c1ccccc1`, 16.8%.
The same measure for `Cc1cc(NC(=O)CSc2nccn2-c2ccc([N+](=O)[O-])cc2)no1`: 70.4% (active); for `COC(=O)c1ccc(/C=C/c2c(-c3ccc(OC)cc3)sc3ccccc23)cc1`: 5.48%.
For the compound `NS(=O)(=O)c1ccc(CNC(=S)NC(=O)c2ccco2)cc1`, the inhibition is 4.56%.
For `COc1cc(NC(=O)c2ccccc2NS(=O)(=O)c2ccc(Cl)s2)cc(OC)c1` the value was 72.7% (active).
For `CCOc1ccccc1OCC(=O)Nc1ccccc1C(=O)NC1CC1` the value was 9.29%; for `Cc1ccc(S(=O)(=O)N/N=C\c2cc3c(cc2[N+](=O)[O-])OCO3)cc1`, 29.4%.
The same measure for `CC1Sc2ccc(C(=O)NCc3ccccc3Cl)cc2NC1=O` (stereo not given): 1.56%; for `COc1cc(NC(=O)c2[nH]cnc2C(N)=O)cc(C(=O)Nc2cccc(C(F)(F)F)c2)c1`: 33.6%.
With `Cn1cnnc1Sc1ccc(S(C)(=O)=O)cc1[N+](=O)[O-]`, the inhibition is 95.8% (active).
The same measure for `CC(C)(C)OC(=O)C1=C(CO)CS[C@@H]2[C@H](NC(=O)Cc3ccccc3)C(=O)N12`: 17.7%.
In the case of `CC1=NN(c2ccccc2)C(=O)C1C(=O)c1ccc([N+](=O)[O-])cc1` (stereo not given), the inhibition was 33.4%.
For `O=C(Nn1cnnc1)c1ccc([N+](=O)[O-])cc1`, the inhibition was 22.3%.
The same measure for `CC(=O)c1cccc(NC(=O)C2CCCN2S(=O)(=O)c2cccc3nsnc23)c1` (stereo not given): 110% (active); for `Nc1ncnc2c1ncn2[C@@H]1O[C@H](CNCc2cccn2-c2nccs2)[C@@H](O)[C@H]1O`: 5.52%; for `C=CCSc1nnc(NC(=O)c2ccc(NC(C)=O)cc2)s1`: 5.19%.
Take `CC(=O)c1cccc(OCC(=O)OCC(=O)Nc2cc(S(=O)(=O)N3CCCCC3)ccc2C)c1`: the inhibition is 9.5%.
The same measure for `O=C(C[C@H]1C/C=C\C[C@@H](NC(=O)OCC2c3ccccc3-c3ccccc32)C(=O)O[C@@H](c2ccccc2)CNC1=O)N[C@H](CO)Cc1ccccc1`: 6.4%.
For `Cc1nn(C)cc1/C=N/NC(=O)c1sc2ccccc2c1Cl` the value was 72.5% (active); for `COc1cc(/C=C/C(=O)OCC(=O)NCCCc2ccccc2)ccc1O`, 5.75%.
For `COc1cccc(CC(=O)OCC(=O)NCc2ccc3c(c2)OCO3)c1` the value was 4.94%.
Regarding `Cc1oc2cc([N+](=O)[O-])c(O)c([N+](=O)[O-])c2c1C(=O)c1ccc(Br)cc1`, the inhibition was 67.5% (active).
`O=C(NNS(=O)(=O)c1ccc([N+](=O)[O-])cc1)C1CCCCC1`: the inhibition is 34.2%.
For `COc1ccc(-c2noc(-c3cccc(OC)c3OC)n2)cc1OC` the value was 45.8% (active).
The same measure for `CN=C(Nc1cccc(S(=O)(=O)N2CCOCC2)c1)c1ccccc1`: 2.1%; for `O=C(CCCCCN1C(=O)c2cccc3cccc(c23)C1=O)NCc1ccco1`: 9.93%.
Consider `O=C1c2ccccc2[C@@H]2C[C@@H](O)[C@H](Nc3ccccc3Cl)CCN12`, for which the inhibition was 7.11%.
For `Cc1c(CN2CC[C@@H](N3CCN(c4ccccn4)CC3)[C@H](O)C2)[nH]c2ccc(F)cc12` the value was -1.02%; for `Cc1cc(C(=O)O)ccc1[N+](=O)[O-]`, 1.62%; for `CC(=O)c1cccc(NC(=O)C2CCCN(S(=O)(=O)c3cccc4nonc34)C2)c1` (stereo not given), 24.2%.
On to `O=C(CN1C(=O)NC(Cc2c[nH]c3ccccc23)C1=O)Nc1ccccc1C(F)(F)F` (stereo not given), for which the inhibition was 3.6%.
For the compound `Cc1ccc(C(=O)N2CCCC(c3ccccc3)=N2)cc1`, the inhibition is 64.4% (active).
With `COC(=O)c1ccc(NC(=O)c2cc3c(CO)cnc(C)c3oc2=Nc2cccc(C(N)=O)c2)cc1`, the inhibition was 7.42%.
For `COc1cc(OC)c2c(-c3cccc(-c4cccc(N)c4)c3)cc(=O)oc2c1` the value was 7.11%.
The same measure for `O=C1c2ccccc2C(=O)c2c1cccc2N1CCN(Cc2ccccc2)CC1`: 14.2%.
The same measure for `CC(C)Cc1nnc(NC(=O)CCc2ccccc2)s1`: -12.6%; for `O=C(CCS(=O)(=O)c1cccc2nonc12)NCCc1ccccc1Cl`: 40.5%; for `Cc1cc(NC(=O)COc2ccc([N+](=O)[O-])cc2)no1`: 3.47%.
Consider `O=C(COC(=O)c1ccccn1)NNC(=O)c1ccc([N+](=O)[O-])cc1`, for which the inhibition was 57.2% (active).
For `COc1cccc(CNC(=O)COC(=O)CN2C(=O)NC3(CCCCC3C)C2=O)c1` (stereo not given) the value was 4.53%; for `CCOC(=O)C1CCN(CC(=O)Nc2ccc(OC)c(S(=O)(=O)N3CCCCC3)c2)CC1`, 7.12%; for `O=C(NCCc1ccco1)c1ccc(OCc2cn3ccccc3n2)cc1`, 8.69%.
The same measure for `O=C1N[C@H](Cc2ccccc2)C(=O)N[C@H]1Cc1cn(S(=O)(=O)c2ccccc2)c2ccccc12`: 24.8%; for `CCOCc1c(C(=O)N2CCN(Cc3ccc(Br)s3)CC2)oc2ccccc12`: 5.32%.
For `O=C(NCc1ccco1)C1CCCN(S(=O)(=O)c2cccc3nonc23)C1` (stereo not given) the value was 95.8% (active); for `COC(=O)c1ccc(NC(=O)c2ccccc2NS(=O)(=O)c2ccccc2)cc1`, 27%; for `O=C(COC(=O)CN1C(=O)C2CCCCC2C1=O)Nc1ccc(F)c(F)c1F` (stereo not given), 0.98%.
On to `Cc1ccc(NC(=O)CN(C)C(=O)c2ccc(Cl)c(S(=O)(=O)NCc3ccco3)c2)cc1`, for which the inhibition is 4.72%.
The same measure for `O=C(NCc1ccccc1)c1onc(CSc2nc3ccccc3[nH]2)c1C(=O)NCc1ccccc1`: 71.2% (active); for `O=C(CCC(=O)c1cccs1)Nc1nc2ccccc2s1`: 6.48%; for `Cc1nnc2n1N=C(c1ccccc1)CS2`: -1.51%.
